Active and inactive are the calls of the source.
Tests used:
[1] = A549 cell viability effects, profiling panel, calcein-AM fluorescence, 48 h, basal (AID 1162); conditions: higher = more signal
[2] = adipocyte viability effects, profiling panel, cell-based, 3T3-L1 adipocytes, calcein-AM fluorescence, 48 h, basal (AID 1163); conditions: 3T3-L1 adipocytes viability, higher = more signal
[3] = HepG2 cell viability effects, profiling panel, calcein-AM fluorescence, 48 h, basal (AID 1164); conditions: higher = more signal
[4] = MM1S cell viability effects, profiling panel, calcein-AM fluorescence, 48 h, basal (AID 1165); conditions: higher = more signal;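 note: viability of MM1S multiple myeloma cells under basal unstimulated conditions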
[5] = basal RPMI8226 viability, no added stimulus, profiling panel, cell-based, calcein-AM fluorescence, 48 h, PK04 Diversity Set (AID 1166); conditions: RPMI8226 myeloma viability, higher = more signal;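 note: cells grown under basal conditions without added stimulus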
[6] = basal HepG2 mitochondrial membrane potential changes, profiling panel, cell-based, JC-1 fluorescence, 24 h, 100 nL compound (AID 1167); conditions: higher = more signal
[7] = basal 3T3-L1 adipocyte mitochondrial potential changes, profiling panel, cell-based, JC-1 fluorescence, 3T3-L1 adipocytes, 24 h, 100 nL compound (AID 1168); conditions: JC-1 mitochondrial fluorescence, higher = more signal, called active from +8 up or from −8 down
[8] = basal RPMI8226 mitochondrial membrane potential changes, profiling panel, cell-based, JC-1 fluorescence, 24 h, 100 nL compound (AID 1169); conditions: RPMI8226 myeloma, JC-1 mitochondrial potential fluorescence, higher = more signal
[9] = basal MM1S mitochondrial membrane potential changes, profiling panel, cell-based, JC-1 fluorescence, 24 h, 100 nL compound (AID 1170); conditions: higher = more signal
[10] = A549 lung cancer cell viability effects, profiling panel, resazurin fluorescence, 24 h, PK04 Diversity Set (AID 1171); conditions: higher = more signal, called active from +8 up or from −8 down
Note: test concentration not given here.

Row | SMILES | z-score [1] | z-score [2] | z-score [3] | z-score [4] | z-score [5] | z-score [6] | z-score [7] | z-score [8] | z-score [9] | z-score [10]
1 | COCCOC(=O)N1C(=O)[C@@]2(c3cc(C#CCNC(N)=O)ccc31)[C@H](c1ccc(O)cc1)N1[C@H](c3ccccc3)[C@H](c3ccccc3)OC(=O)[C@H]1[C@@H]2C(=O)N1CCc2cc(OC)c(OC)cc2C1 | 0.571 | -0.065 | -0.281 | -0.72 | 0.542 | -1.82 | -0.338 (inactive) | 0.0593 | 0.583 | 0.0875 (inactive)
2 | C=CCNC(=O)[C@H]1[C@@H]2C(=O)O[C@@H](c3ccccc3)[C@@H](c3ccccc3)N2[C@@H](c2ccc(O)cc2)[C@]12C(=O)Nc1ccc(C#CCC(C(=O)OC)C(=O)OC)cc12 | 0.33 | -0.0589 | 0.102 | -2.95 | -4.12 | -0.922 | -0.363 (inactive) | -0.891 | 0.111 | 0.0955 (inactive)
3 | C=C(C(=O)CC[C@H](OC(=O)c1ccccc1-c1ccccc1C(=O)O)c1ccc(OCCO)cc1)C(C)C | -0.535 | 0.484 | -0.659 | -1.43 | -1.48 | 0.17 | 0.447 (inactive) | 0.0683 | -0.0663 | 0.393 (inactive)
4 | CC(C)(C)OC(=O)CC[C@]1(C(=O)N2CCOCC2)COC(c2ccc(OCCCO)cc2)=N1 | 0.204 | -0.492 | 1.26 | 0.571 | -0.785 | 2.31 | -0.305 (inactive) | -0.44 | -0.143 | 0.216 (inactive)
5 | COCCOC(=O)N1C(=O)[C@@]2(c3cc(C#CCC(C(=O)OC)C(=O)OC)ccc31)[C@H](C(N)=O)[C@H]1C(=O)O[C@H](c3ccccc3)[C@H](c3ccccc3)N1[C@@H]2c1ccccc1OCCO | 1.3 | 1.27 | 0.645 | -2.97 | -3.48 | 0.142 | 1.83 (inactive) | -0.79 | -1.62 | -0.175 (inactive)
6 | COCCOC(=O)N1C(=O)[C@@]2(c3cc(C#CCC(C(=O)OC)C(=O)OC)ccc31)[C@H](C(=O)N1CCc3cc(OC)c(OC)cc3C1)[C@H]1C(=O)O[C@H](c3ccccc3)[C@H](c3ccccc3)N1[C@@H]2c1ccccc1OCCO | 0.184 | 0.964 | -0.717 | -2.22 | -0.619 | 0.543 | 1.14 (inactive) | -0.946 | -1.05 | 0.853 (inactive)
7 | C=CCNC(=O)[C@H]1[C@@H]2C(=O)O[C@@H](c3ccccc3)[C@@H](c3ccccc3)N2[C@@H](c2ccc(OCCO)cc2)[C@]12C(=O)N(C(=O)OCCOC)c1ccc(C#CCNC(N)=O)cc12 | 0.0935 | -0.585 | 0.854 | 0.952 | 1.27 | 0.0391 | 0.668 (inactive) | -0.596 | -0.919 | -0.226 (inactive)
8 | CO[C@H]1O[C@H](CO)[C@@H](OC(=O)Nc2ccccc2)[C@@H]2OC(=O)[C@@H](Cc3ccccc3)C/C=C/C[C@H](Cc3ccccc3)C(=O)O[C@@H]12 | -0.255 | -0.0852 | 0.297 | 0.36 | 0.335 | -0.502 | 2.28 (inactive) | -0.532 | -1.65 | -0.869 (inactive)
9 | COC(=O)c1ccc(OC)c(/C=C\CC(OC(=O)c2ccncc2)c2ccccc2)c1 (stereo not given) | 1.46 | -0.347 | 1.04 | -1.64 | -1.5 | 0.615 | 0.202 (inactive) | -0.177 | 0.148 | 0.271 (inactive)
10 | CC(C)(C)OC(=O)N1[C@@H](C=C(Br)Br)COC1(C)C | 0.4 | 0.46 | 1.32 | -0.255 | -0.639 | 0.175 | 1.2 (inactive) | -0.187 | 0.548 | -1.4 (inactive)
11 | C=C(CCCC)C(=O)CC[C@@H](OC(C)=O)c1ccc(OCCO)cc1 | -0.0836 | 0.997 | -0.439 | -1.97 | -1.92 | -0.338 | -0.362 (inactive) | -0.793 | -0.36 | 0.325 (inactive)
12 | [N-]=[N+]=Nc1ccccc1C[C@]1(C(=O)N2CCCCC2)N=C(c2ccc(OCCCO)cc2)O[C@H]1c1ccccc1 | -0.786 | 0.0946 | 0.014 | -3.29 | -4.3 | 0.839 | 0.231 (inactive) | -1.2 | -2.15 | -0.676 (inactive)
13 | COc1ccc(CCNC(=O)[C@@H]2c3ccccc3C(=O)N(C(C)C)[C@H]2c2ccc(CO)cc2)cc1 | 2.2 | 1.29 | 0.188 | -0.397 | 1.1 | 0.733 | -0.232 (inactive) | -0.482 | 0.978 | 1.12 (inactive)
14 | O=C1C2C=CC(C(O)C(c3ccccc3)c3ccccc3)N(Nc3ccccc3F)C2C(=O)N1c1ccccc1 (stereo not given) | -0.486 | -0.368 | 0.355 | -1.33 | -0.0284 | -1.7 | -1.3 (inactive) | 0.284 | -0.73 | -0.021 (inactive)
15 | O=C1c2ccccc2[C@@]2(Cc3ccccc3N(CC(F)(F)F)C2=O)[C@H](c2ccc(CO)cc2)N1Cc1ccccc1 | -0.293 | 1.21 | -1.13 | 0.191 | -2.24 | -0.631 | -2.33 (inactive) | 0.928 | -1.09 | -0.279 (inactive)
16 | COc1ccc(-c2cc3c(c(CCc4ccccc4)n2)[Si](C(C)C)(C(C)C)O[C@H]3c2ccccc2)cn1 | 0.359 | -0.724 | 1.27 | -1.82 | -2.55 | -2.71 | -0.904 (inactive) | -0.405 | -0.622 | 0.996 (inactive)

Row | SMILES | z-score [1] | z-score [2] | z-score [3] | z-score [4] | z-score [5] | z-score [6] | z-score [7] | z-score [8] | z-score [9] | z-score [10]
17 | COc1c(C)cc(-c2nc(-c3ccccc3)c3c(c2C)CO[Si]3(C(C)C)C(C)C)cc1C | -0.926 | -1.12 | -0.518 | -0.532 | -0.931 | -0.175 | -1.19 (inactive) | 0.379 | -0.294 | 1.44 (inactive)
18 | C=CCNC(=O)[C@H]1[C@@H]2C(=O)O[C@@H](c3ccccc3)[C@@H](c3ccccc3)N2[C@@H](c2ccc(OCCO)cc2)[C@]12C(=O)N(C(=O)OCCOC)c1ccc(C#CCC(C(=O)OC)C(=O)OC)cc12 | 1.32 | 0.0681 | 0.811 | 0.495 | -0.749 | -0.517 | 0.566 (inactive) | -0.82 | -1.58 | -0.0048 (inactive)
19 | C[C@]1(C(=O)NC2CC2)c2ccccc2C(=O)N(Cc2cc(F)cc(C(F)(F)F)c2)[C@H]1c1ccc(CO)cc1 | -0.685 | 0.274 | 0.0046 | 0.0749 | -0.237 | 1.2 | 0.0232 (inactive) | 0.107 | -0.328 | 1.79 (inactive)
20 | CC(C)(C)OC(=O)CC[C@]1(C(N)=O)N=C(c2ccc(OCCCO)cc2)O[C@H]1c1ccccc1N=[N+]=[N-] | -0.263 | -0.251 | 0.934 | 0.381 | 0.882 | -0.445 | -0.109 (inactive) | -0.132 | -1 | 0.066 (inactive)
21 | C=CCOC(=O)[C@H]1[C@@H]2C(=O)O[C@@H](c3ccccc3)[C@@H](c3ccccc3)N2[C@@H](c2ccc(OCCOC(=O)[C@@H]3C[C@@H]4C(=O)N[C@@H](Cc5ccccc5)C(=O)N4[C@@H]3c3ccc(O)cc3)cc2)[C@]12C(=O)Nc1ccc(I)cc12 | -1.29 | -0.28 | 0.561 | -0.325 | -0.561 | -2.14 | 0.687 (inactive) | -0.398 | -1.03 | -0.454 (inactive)
22 | O=C1OC[C@@H](c2ccccc2)n2cc(/C=C/c3ccccc3)cc21 | -0.235 | 1.75 | -0.202 | -0.472 | -0.597 | -0.564 | 0.156 (inactive) | -0.161 | -0.735 | 0.229 (inactive)
23 | C=C(C(=O)CC[C@@H](OC(=O)c1cccnc1)c1cccc(OCCO)c1)C(C)C | 0.281 | 0.568 | 1.19 | -1.27 | -0.855 | -0.0539 | -0.227 (inactive) | -0.706 | -0.928 | 0.508 (inactive)
24 | COc1ccc([Si](C)(C)[C@@H]2[C@@H](CC(=O)N(CCO)Cc3ccccc3)O[C@]3(C(=O)N(Cc4cccc(I)c4)c4ccccc43)[C@H]2C)cc1 | -1.09 | 1.05 | -1.59 | -2.55 | -4.25 | 0.198 | 1.5 (inactive) | -1.2 | -1.68 | -2.97 (inactive)
25 | CC[C@@H](O[Si](C#C[Si](C(C)C)(C(C)C)C(C)C)(C(C)C)C(C)C)c1cn([C@H](CO)Cc2ccccc2)nn1 | -0.28 | -1.04 | 0.928 | 0.297 | 0.944 | 0.74 | -0.123 (inactive) | -0.0761 | -0.757 | 0.194 (inactive)
26 | C=C(COC)C(=O)CC[C@@H](OC(=O)c1ccccc1-c1ccccc1C(=O)O)c1ccccc1OCCO | -0.184 | 0.615 | -0.248 | -3.31 | -3.75 | -1.13 | -0.305 (inactive) | -0.88 | -1.84 | 0.393 (inactive)
27 | CCCCN1CC=CC23O[C@@H]4/C=C\CCC(C)OC(=O)C4[C@H]2C(=O)N(CCO)[C@@H]3C1=O (stereo not given in full) | -0.266 | 0.555 | -0.406 | -0.0157 | -1.19 | 0.0609 | -0.0386 (inactive) | 0.881 | 0.213 | 0.265 (inactive)
28 | C=CC[C@]12N=C(c3ccc(OCCCO)cc3)O[C@H]1c1ccccc1N(CCC)C2=O | -1.36 | 0.538 | -0.454 | -2.03 | -3.07 | 0.788 | 1.85 (inactive) | -1.07 | -0.207 | 0.266 (inactive)
29 | CO[C@H]1O[C@H](CO)[C@@H](OC(=O)Nc2cccc(F)c2)[C@H](OC(=O)c2cc3ccccc3[nH]2)[C@H]1OC(=O)c1cc2ccccc2[nH]1 | 1.16 | 0.437 | 0.387 | 0.0134 | 0.804 | -1.56 | 2.42 (inactive) | -0.397 | -0.415 | -2.49 (inactive)
30 | CN1C(=O)C2C=CC(C(O)c3cccs3)N(N(c3ccccc3)c3ccccc3)C2C1=O (stereo not given) | -0.404 | -1.97 | 0.44 | 0.442 | 0.398 | 0.27 | -1.02 (inactive) | -0.24 | -0.694 | -0.659 (inactive)
31 | CS(=O)(=O)CCOC(=O)C1=CC(CCCO)=CC(C2CC2)N(Cc2sc3ccccc3c2Cl)C=C1C(=O)OCCS(C)(=O)=O (stereo not given) | -0.768 | 0.968 | -0.344 | -3.24 | -3.05 | 1.67 | 0.182 (inactive) | -0.843 | -1.27 | 0.459 (inactive)

— PubChem BioAssay
